Drawing on PMC7862700, “An all-to-all approach to the identification of sequence-specific readers for epigenetic DNA modifications on cytosine”, this text covers binding signal for one sequence.

Assay in all cases: DAPPL (digital affinity profiling via proximity ligation, sequencing); 10 mM Tris-HCl pH 7.5, 50 mM NaCl, 1 mM DTT, 4% glycerol, room temperature, 30 min; GST-TFs on glutathione beads, 16-mer random dsDNA library, 0.1% formaldehyde crosslink after washing; high values mean tight binding
The target in test [1] is T1, FLI1 (Homo sapiens, UniProt Q01543 1-452).
T1 sequence: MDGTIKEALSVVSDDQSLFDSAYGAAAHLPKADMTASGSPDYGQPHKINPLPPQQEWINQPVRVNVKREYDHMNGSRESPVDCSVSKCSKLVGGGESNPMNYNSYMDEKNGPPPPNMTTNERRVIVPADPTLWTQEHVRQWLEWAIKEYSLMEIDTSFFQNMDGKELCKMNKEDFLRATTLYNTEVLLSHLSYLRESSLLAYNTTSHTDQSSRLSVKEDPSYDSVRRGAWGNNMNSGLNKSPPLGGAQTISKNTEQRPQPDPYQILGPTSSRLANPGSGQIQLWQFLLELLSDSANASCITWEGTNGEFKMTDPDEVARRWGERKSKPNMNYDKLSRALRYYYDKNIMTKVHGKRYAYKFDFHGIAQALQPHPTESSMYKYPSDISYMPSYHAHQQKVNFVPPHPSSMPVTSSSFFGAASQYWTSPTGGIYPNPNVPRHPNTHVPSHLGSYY
Particulars: protein: recombinant; tags: N-terminal GST; dsDNA, one strand shown. In short, it runs like this:
(§1)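 Binding signal is given per hexamer as its read frequency for a factor divided by its frequency in the tag-only sample. GST-fused human transcription factors were expressed in yeast, captured on glutathione beads, barcoded with DNA and pooled with that sample, then incubated with 200 nmole of a 16-mer random double-stranded DNA library in Tris/NaCl/DTT/glycerol buffer for 30 min at room temperature. The pools were then washed, crosslinked, proximity-ligated, amplified by PCR and sequenced on an Illumina NextSeq500.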

The target in test [2] is T2, ELK1 (Homo sapiens, UniProt P19419 1-428).
T2 sequence: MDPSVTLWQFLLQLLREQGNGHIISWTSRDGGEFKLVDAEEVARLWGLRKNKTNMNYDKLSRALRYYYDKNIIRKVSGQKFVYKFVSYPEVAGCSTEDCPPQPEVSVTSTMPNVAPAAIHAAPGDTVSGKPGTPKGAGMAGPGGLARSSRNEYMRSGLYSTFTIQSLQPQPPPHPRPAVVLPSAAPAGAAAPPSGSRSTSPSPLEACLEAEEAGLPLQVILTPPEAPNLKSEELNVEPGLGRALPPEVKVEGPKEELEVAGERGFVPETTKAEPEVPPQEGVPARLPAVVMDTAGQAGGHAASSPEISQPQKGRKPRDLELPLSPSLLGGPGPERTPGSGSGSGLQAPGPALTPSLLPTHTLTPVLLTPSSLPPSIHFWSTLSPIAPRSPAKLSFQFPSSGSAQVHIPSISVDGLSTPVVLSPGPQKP
Particulars: protein: recombinant; tags: N-terminal GST; dsDNA, one strand shown. Put shortly: as §1

In test [3] the target is T3, GABPA (Homo sapiens, UniProt Q06546 1-454).
T3 sequence: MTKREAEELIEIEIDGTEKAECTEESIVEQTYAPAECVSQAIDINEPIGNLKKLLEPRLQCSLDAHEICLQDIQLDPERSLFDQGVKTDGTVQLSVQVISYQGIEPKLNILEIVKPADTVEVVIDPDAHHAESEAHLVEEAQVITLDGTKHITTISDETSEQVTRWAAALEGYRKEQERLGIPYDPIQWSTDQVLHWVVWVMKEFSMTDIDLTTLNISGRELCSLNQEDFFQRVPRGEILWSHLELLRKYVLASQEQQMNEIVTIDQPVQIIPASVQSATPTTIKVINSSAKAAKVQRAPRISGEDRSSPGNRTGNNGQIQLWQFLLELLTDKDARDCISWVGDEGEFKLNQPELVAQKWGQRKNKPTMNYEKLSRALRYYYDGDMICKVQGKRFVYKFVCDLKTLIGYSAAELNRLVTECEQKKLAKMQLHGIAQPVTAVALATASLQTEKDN
To be noted: protein: recombinant; tags: N-terminal GST; dsDNA, one strand shown. In short, it runs like this:
as §1

The target in test [4] is T4, ERG (Homo sapiens, UniProt P11308 1-479).
T4 sequence: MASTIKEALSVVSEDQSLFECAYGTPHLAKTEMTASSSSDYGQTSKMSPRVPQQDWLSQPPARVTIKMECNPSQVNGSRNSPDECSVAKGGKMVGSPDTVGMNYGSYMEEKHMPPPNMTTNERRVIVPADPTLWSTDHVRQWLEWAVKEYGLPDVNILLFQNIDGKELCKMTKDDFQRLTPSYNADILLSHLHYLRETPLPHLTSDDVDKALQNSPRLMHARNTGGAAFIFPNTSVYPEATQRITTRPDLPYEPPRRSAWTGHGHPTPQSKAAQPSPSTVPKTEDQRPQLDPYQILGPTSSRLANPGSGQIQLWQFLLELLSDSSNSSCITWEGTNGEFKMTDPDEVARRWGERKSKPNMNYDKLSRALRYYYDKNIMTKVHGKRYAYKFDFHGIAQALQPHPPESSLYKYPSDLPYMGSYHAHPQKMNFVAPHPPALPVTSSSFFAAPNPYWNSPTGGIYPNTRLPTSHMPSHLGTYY
Particulars: protein: recombinant; tags: N-terminal GST; dsDNA, one strand shown. Put shortly:
as §1

The target in test [5] is ELF1 (Homo sapiens, UniProt P32519 1-619). To be noted: protein: recombinant; tags: N-terminal GST; dsDNA, one strand shown. In short, it runs like this: as §1
Chain of ELF1 (P32519 whole entry): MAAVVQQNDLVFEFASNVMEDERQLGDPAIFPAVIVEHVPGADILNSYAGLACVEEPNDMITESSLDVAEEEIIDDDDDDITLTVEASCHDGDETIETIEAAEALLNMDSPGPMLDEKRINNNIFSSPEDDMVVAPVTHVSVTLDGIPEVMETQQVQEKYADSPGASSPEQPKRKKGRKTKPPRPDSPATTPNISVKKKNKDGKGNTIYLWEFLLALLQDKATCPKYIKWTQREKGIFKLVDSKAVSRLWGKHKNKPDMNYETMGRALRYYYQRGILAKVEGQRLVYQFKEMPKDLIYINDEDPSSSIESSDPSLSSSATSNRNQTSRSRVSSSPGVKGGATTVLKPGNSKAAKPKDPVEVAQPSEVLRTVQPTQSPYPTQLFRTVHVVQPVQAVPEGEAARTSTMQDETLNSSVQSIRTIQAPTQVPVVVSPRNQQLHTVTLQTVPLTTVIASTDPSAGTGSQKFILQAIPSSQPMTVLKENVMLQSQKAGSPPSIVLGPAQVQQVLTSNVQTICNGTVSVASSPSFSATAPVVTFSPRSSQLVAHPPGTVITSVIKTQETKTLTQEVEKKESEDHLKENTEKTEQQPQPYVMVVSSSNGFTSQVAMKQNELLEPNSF
Test [6] has as its target T5, EHF (Homo sapiens, UniProt Q9NZC4 1-300).
T5 sequence: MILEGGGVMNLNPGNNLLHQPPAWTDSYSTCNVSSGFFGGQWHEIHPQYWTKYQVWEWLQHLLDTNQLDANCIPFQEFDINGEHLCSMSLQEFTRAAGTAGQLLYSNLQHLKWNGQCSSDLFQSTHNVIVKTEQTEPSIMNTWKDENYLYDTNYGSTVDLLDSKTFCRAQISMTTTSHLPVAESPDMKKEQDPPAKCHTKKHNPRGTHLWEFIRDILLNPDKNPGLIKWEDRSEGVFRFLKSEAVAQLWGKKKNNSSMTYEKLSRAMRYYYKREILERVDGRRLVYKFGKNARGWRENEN
Particulars: protein: recombinant; tags: N-terminal GST; dsDNA, one strand shown. In short, it runs like this: as §1

Test [7] has as its target SPI1 (Homo sapiens, UniProt P17947 1-270). To be noted: protein: recombinant; tags: N-terminal GST; dsDNA, one strand shown. In short, it runs like this: as §1
Test [8] deals with SPIB (Homo sapiens, UniProt Q01892 1-262). To be noted: protein: recombinant; tags: N-terminal GST; dsDNA, one strand shown. Put shortly: as §1
Chain of SPIB (Q01892 whole entry): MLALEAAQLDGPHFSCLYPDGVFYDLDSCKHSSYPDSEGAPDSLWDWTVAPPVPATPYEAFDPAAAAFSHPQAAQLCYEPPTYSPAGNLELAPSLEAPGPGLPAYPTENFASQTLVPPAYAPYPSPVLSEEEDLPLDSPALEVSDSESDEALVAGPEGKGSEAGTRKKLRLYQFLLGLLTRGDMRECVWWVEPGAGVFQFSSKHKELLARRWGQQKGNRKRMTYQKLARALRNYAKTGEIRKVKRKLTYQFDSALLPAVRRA
The target in test [9] is T6, ELK3 (Homo sapiens, UniProt P41970 1-407).
T6 sequence: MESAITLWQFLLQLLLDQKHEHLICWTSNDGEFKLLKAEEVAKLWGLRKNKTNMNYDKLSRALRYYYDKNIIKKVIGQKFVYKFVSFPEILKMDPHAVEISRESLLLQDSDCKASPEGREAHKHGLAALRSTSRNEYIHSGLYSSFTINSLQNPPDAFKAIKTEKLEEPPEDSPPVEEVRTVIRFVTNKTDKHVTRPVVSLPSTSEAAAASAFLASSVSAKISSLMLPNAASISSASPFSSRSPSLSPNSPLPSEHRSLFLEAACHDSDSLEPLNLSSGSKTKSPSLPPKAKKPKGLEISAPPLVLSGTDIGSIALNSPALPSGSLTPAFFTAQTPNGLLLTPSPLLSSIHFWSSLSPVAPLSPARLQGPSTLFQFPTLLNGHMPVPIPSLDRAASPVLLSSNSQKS
Particulars: protein: recombinant; tags: N-terminal GST; dsDNA, one strand shown. In short, it runs like this: as §1

The target in test [10] is T7, FEV (Homo sapiens, UniProt Q99581 1-238).
T7 sequence: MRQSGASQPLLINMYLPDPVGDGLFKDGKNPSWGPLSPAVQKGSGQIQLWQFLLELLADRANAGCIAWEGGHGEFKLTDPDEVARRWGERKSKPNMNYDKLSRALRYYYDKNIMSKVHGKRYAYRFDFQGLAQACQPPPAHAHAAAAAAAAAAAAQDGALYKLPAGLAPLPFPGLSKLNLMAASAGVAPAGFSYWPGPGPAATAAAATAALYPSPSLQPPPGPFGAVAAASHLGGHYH
Particulars: protein: recombinant; tags: N-terminal GST; dsDNA, one strand shown. Put shortly: as §1

For test [11], the target named is ETV5 (Homo sapiens, UniProt P41161 1-510). Particulars: protein: recombinant; tags: N-terminal GST; dsDNA, one strand shown. In short, it runs like this: as §1
Chain of ETV5 (P41161 whole entry): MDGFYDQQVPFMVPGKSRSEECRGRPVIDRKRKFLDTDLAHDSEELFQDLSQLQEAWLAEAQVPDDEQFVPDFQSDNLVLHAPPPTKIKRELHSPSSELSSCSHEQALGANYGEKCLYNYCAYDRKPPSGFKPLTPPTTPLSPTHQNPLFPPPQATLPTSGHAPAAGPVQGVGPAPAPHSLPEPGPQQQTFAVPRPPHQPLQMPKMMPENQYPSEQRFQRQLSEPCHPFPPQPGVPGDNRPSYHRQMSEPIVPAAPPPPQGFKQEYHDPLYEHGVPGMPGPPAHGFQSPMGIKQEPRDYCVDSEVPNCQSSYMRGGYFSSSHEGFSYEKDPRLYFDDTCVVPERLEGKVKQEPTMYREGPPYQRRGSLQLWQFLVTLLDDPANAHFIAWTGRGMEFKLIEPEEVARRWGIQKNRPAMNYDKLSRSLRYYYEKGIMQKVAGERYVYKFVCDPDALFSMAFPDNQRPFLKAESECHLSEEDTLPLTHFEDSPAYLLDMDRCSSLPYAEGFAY
Test [12] addresses HSF1 (Homo sapiens, UniProt Q00613 1-529). Particulars: protein: recombinant; tags: N-terminal GST; chain copies: 3; dsDNA, one strand shown. In short, it runs like this:
as §1

For test [13], the target named is T8, SPIC (Homo sapiens, UniProt Q8N5J4 1-248).
T8 sequence: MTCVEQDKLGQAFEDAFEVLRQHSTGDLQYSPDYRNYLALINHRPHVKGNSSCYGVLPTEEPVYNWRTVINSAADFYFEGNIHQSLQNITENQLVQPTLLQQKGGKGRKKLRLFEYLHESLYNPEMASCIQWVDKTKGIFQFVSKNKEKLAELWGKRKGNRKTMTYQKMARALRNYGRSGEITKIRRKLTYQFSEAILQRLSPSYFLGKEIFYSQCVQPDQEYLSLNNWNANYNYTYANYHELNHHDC
Particulars: protein: recombinant; tags: N-terminal GST; dsDNA, one strand shown. In short, it runs like this: as §1

The target of test [14] is ELF4 (Homo sapiens, UniProt Q99607 1-663). Particulars: protein: recombinant; tags: N-terminal GST; dsDNA, one strand shown. Put shortly:
as §1

The target in test [15] is T9, ELK4 (Homo sapiens, UniProt P28324-2 1-405).
T9 sequence: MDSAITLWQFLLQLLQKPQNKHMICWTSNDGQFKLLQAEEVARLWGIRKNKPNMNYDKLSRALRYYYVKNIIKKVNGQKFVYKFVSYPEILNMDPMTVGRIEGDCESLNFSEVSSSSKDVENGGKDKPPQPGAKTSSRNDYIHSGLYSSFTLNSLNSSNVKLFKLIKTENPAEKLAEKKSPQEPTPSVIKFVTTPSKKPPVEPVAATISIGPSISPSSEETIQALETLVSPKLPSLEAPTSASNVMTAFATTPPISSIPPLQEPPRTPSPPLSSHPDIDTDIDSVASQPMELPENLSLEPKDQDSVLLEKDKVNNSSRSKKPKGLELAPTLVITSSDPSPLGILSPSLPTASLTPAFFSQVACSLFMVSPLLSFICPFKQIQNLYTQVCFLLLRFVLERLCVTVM
Particulars: protein: recombinant; tags: N-terminal GST; dsDNA, one strand shown. In short, it runs like this:
as §1

Test [16] deals with T10, ETV2 (Homo sapiens, UniProt O00321 1-342).
T10 sequence: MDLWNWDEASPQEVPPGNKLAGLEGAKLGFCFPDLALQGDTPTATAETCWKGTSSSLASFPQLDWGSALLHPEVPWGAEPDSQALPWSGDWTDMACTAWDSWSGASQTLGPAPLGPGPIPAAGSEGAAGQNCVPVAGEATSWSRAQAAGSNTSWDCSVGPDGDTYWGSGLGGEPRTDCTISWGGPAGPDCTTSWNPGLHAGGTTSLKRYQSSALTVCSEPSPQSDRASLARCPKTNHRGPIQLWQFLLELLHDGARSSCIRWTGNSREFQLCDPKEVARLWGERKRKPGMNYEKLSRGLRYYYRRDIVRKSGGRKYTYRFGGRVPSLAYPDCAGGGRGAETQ
To be noted: protein: recombinant; tags: N-terminal GST; dsDNA, one strand shown. Put shortly:
as §1

In test [17] the target is T11, ELF3 (Homo sapiens, UniProt P78545 1-371).
T11 sequence: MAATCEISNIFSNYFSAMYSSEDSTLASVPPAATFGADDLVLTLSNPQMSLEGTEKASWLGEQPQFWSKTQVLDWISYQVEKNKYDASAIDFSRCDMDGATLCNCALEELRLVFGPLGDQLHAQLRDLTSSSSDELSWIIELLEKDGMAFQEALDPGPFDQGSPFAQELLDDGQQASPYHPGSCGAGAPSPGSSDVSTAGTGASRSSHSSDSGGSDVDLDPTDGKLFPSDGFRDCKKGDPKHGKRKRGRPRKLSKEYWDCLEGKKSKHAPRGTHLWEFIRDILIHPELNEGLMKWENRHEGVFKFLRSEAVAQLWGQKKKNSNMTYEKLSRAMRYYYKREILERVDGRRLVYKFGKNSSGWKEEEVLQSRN
To be noted: protein: recombinant; tags: N-terminal GST; dsDNA, one strand shown. Put shortly: as §1

Test [18] concerns the target CRX (Homo sapiens, UniProt O43186 1-299). To be noted: protein: recombinant; tags: N-terminal GST; dsDNA, one strand shown. In short, it runs like this:
as §1

Test [19] deals with ETV1 (Homo sapiens, UniProt P50549 1-477). To be noted: protein: recombinant; tags: N-terminal GST; dsDNA, one strand shown. In short, it runs like this: as §1
Chain of ETV1 (P50549 whole entry): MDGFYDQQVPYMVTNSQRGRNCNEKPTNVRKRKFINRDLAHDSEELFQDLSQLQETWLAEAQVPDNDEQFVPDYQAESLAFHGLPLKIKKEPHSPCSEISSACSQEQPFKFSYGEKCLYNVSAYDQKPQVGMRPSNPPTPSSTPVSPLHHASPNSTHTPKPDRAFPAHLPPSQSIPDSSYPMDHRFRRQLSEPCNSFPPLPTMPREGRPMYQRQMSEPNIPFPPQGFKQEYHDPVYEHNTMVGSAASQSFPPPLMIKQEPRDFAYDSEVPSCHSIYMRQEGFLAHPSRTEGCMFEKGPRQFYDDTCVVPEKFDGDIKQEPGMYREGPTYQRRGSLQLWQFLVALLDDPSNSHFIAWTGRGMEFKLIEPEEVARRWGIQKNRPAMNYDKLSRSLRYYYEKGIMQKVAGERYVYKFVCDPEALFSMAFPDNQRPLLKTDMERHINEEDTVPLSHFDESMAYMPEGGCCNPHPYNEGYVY

Chain of ELF4 (Q99607 whole entry): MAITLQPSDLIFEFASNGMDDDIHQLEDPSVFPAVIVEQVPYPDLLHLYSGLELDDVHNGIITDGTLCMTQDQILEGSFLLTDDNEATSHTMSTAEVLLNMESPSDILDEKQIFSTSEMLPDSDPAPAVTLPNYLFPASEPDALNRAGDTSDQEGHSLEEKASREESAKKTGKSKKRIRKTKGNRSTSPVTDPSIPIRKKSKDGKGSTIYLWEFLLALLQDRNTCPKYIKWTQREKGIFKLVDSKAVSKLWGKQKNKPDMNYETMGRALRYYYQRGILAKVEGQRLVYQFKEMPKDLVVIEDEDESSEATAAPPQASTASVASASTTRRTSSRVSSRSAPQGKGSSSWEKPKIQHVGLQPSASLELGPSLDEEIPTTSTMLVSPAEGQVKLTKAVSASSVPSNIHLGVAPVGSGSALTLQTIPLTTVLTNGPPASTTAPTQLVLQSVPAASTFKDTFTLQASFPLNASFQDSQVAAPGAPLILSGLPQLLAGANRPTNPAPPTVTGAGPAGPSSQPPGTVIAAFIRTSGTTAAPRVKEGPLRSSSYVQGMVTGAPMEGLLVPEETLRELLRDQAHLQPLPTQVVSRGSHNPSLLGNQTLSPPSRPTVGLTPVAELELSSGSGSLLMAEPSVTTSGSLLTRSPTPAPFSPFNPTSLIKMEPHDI
Chain of CRX (O43186 whole entry): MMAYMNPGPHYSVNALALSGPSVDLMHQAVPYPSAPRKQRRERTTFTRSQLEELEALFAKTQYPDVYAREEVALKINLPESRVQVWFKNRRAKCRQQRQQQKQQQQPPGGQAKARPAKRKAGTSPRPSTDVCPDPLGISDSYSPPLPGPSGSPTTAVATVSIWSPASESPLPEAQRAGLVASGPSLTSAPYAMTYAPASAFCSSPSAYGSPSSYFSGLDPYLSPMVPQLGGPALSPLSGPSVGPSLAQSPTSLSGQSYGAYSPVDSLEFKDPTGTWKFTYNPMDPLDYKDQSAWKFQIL
Chain of HSF1 (Q00613 whole entry): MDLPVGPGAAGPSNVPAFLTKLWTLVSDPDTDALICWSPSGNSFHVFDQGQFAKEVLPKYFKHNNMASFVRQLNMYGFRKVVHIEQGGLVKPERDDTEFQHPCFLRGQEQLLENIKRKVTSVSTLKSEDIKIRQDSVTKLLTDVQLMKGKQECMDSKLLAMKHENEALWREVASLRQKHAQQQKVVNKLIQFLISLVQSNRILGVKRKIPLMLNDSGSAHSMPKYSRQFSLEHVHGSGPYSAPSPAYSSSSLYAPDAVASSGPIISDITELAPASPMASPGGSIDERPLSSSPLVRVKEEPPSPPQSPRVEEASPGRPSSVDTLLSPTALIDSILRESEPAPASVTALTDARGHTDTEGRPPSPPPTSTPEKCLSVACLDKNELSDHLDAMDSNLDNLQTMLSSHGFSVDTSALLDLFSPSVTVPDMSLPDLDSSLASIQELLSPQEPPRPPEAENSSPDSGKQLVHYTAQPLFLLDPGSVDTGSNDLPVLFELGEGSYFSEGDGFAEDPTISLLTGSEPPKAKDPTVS

As for AAATTA, the binding signal in test [1] is 1.27 fold enrichment (6-mer frequency, TF over GST control); in test [2], 1.18 fold enrichment (6-mer frequency, TF over GST control); in test [3], 1.29 fold enrichment (6-mer frequency, TF over GST control); in [4], 1.28 fold enrichment (6-mer frequency, TF over GST control); in [5], 1.29 fold enrichment (6-mer frequency, TF over GST control); in [6] it was 1.19 fold enrichment (6-mer frequency, TF over GST control). For the same sequence, the binding signal in test [7] is 1.22 fold enrichment (6-mer frequency, TF over GST control); in test [8] it was 1.26 fold enrichment (6-mer frequency, TF over GST control); in test [9] it was 1.29 fold enrichment (6-mer frequency, TF over GST control); in [10], 1.19 fold enrichment (6-mer frequency, TF over GST control); in test [11], 1.26 fold enrichment (6-mer frequency, TF over GST control); in [12], 1.44 fold enrichment (6-mer frequency, TF over GST control). In addition, the binding signal in test [13] was 1.21 fold enrichment (6-mer frequency, TF over GST control); in test [14], 1.23 fold enrichment (6-mer frequency, TF over GST control); in [15], 1.28 fold enrichment (6-mer frequency, TF over GST control); in test [16], 1.4 fold enrichment (6-mer frequency, TF over GST control); in [17], 1.31 fold enrichment (6-mer frequency, TF over GST control); in test [18], 1.65 fold enrichment (6-mer frequency, TF over GST control). For the same sequence, the binding signal in test [19] is 1.2 fold enrichment (6-mer frequency, TF over GST control).
